For four compounds, outcome and AC50 results are on record in PubChem BioAssay (EPA / NIEHS).

Records with an inconclusive call do not appear. Some compounds were tested as several samples or in several runs, with calls that do not always agree. Calls of active or inactive are those of the source. The calls were made as follows, unless noted: active = hit-call score of the fitted dose curve at least 0.9, where 1 is the maximum; inactive = score below 0.9.

Assay [1] has as its target Transcriptional activator Myb (Homo sapiens) (UniProt P10242). As to the kind of experiment: ATG_Myb_CIS: Attagene CIS-FACTORIAL HepG2 Assay for human Myeloblastosis (Myb) Proto-Oncogene Transcription Factor (AID 2282986). The conditions noted are these: HepG2 Attagene CIS-FACTORIAL Myb reporter transcription; actives raise or lower the signal. A digest of the protocol: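 Fluorescence signals from capillary electrophoresis of RT-PCR-amplified reporter cDNA give the read-out. Cells: HepG2 transfected with multiple cis-regulated reporter units. Exposure lasts 24 hours; DMSO defines baseline for gain or loss of signal.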

In assay [2] the target is Nuclear respiratory factor 1 (Homo sapiens) (UniProt Q16656). Kind of assay: ATG_NRF1_CIS: Attagene CIS-FACTORIAL HepG2 Assay for human Nuclear Respiratory Factor 1 (NRF1) Orphan Gene (AID 2282987). As to conditions: HepG2 NRF1 cis-element reporter, Attagene multiplex; actives raise or lower the signal. The gist of the method: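 Transcriptional reporter readout, one component of a 52-endpoint multiplexed HepG2 panel. Exposure 24 h; mRNA detected via RT-PCR and fluorescent capillary electrophoresis; fitting in both directions against DMSO.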
Sequence of Nuclear respiratory factor 1 (Homo sapiens) (Q16656 whole entry, looked up): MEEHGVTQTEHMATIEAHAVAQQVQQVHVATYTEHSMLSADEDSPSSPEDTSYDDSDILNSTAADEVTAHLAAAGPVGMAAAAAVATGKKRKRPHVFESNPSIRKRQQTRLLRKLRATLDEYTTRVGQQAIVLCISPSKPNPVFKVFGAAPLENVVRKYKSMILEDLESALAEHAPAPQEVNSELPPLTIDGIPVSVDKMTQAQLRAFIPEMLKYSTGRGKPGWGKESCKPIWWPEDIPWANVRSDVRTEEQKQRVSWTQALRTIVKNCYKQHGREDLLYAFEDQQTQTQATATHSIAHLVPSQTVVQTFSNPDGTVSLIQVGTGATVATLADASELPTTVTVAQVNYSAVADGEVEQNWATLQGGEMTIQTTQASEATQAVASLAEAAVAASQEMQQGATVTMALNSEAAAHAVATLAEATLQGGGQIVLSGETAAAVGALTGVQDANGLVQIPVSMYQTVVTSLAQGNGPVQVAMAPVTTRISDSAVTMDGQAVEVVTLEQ

Assay [3] in a line: ATG_NFI_CIS: Attagene CIS-FACTORIAL HepG2 Assay for human Nuclear Factor I (NFI) (AID 2282989). The conditions noted are these: HepG2 cis-regulatory reporter, NFI response element transcription; actives raise or lower the signal. The gist of the method:
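Transfected HepG2 liver cells, exposed 24 h, supplied total RNA for oligo(dT) reverse transcription and reporter-specific PCR. Labelled, HpaI-cut fragments were sized by capillary electrophoresis; DMSO set the baseline for bidirectional fitting.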

Assay [4] addresses Myc proto-oncogene protein (Homo sapiens) (UniProt P01106). Kind of assay: ATG_Myc_CIS: Attagene CIS-FACTORIAL HepG2 Assay for human Myelocytomatosis (Myc) Proto-Oncogene Transcription Factor (AID 2282990). As to conditions: HepG2, Attagene cis-reporter transcription factor activity; actives raise or lower the signal. The gist of the method:
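DMSO-normalised, bidirectionally fitted reporter mRNA signal. HepG2 cells transfected with cis reporter constructs, treated 24 h; transcripts detected by RT-PCR, 6-FAM primer extension and CE.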

Assay [5] can be described thus: ATG_NF_kB_CIS: Attagene CIS-FACTORIAL HepG2 Assay for human Nuclear Factor Kappa B (NF-kB) (AID 2282991). As to conditions: HepG2 Attagene cis-factorial NF-kB reporter mRNA; actives raise or lower the signal. The gist of the method: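 HepG2, transient multi-reporter transfection, cis promoter elements (endogenous TFs). 24 h exposure. Total RNA → RT → PCR → 6-FAM label → HpaI → CE. Gain/loss vs DMSO.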

A short description of assay [6]: ATG_NRF2_ARE_CIS: Attagene CIS-FACTORIAL HepG2 Assay for human Nuclear Factor Erythroid 2 Related Factor 2 (NFR2) response to Antioxidant Response Elements (ARE) (AID 2282992).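 As to AC50: reporter mRNA level measured by RT-PCR and capillary electrophoresis fluorescence.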 As to conditions: HepG2 Attagene ARE/NRF2 reporter, transcription factor activity; actives raise or lower the signal. The gist of the method: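 Multiplexed reporter mRNA profiling in HepG2 after a 24 h chemical exposure. Curves fitted in both directions relative to DMSO negative control.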

A short description of assay [7]: ATG_Oct_MLP_CIS: Attagene CIS-FACTORIAL HepG2 Assay for human Octamer-Binding Transcription Factor (Oct) (AID 2282993). The conditions noted are these: HepG2 Attagene cis-factorial Oct reporter, mRNA; actives raise or lower the signal. A digest of the protocol: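 Using HepG2 cells bearing transfected cis-reporter constructs, mRNA induction was read after 24 h by fluorescent RT-PCR and capillary electrophoresis, with DMSO defining baseline for gain- or loss-of-signal fits.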

The target in assay [8] is Cellular tumor antigen p53 (Homo sapiens) (UniProt P04637). Kind of assay: ATG_p53_CIS: Attagene CIS-FACTORIAL HepG2 Assay for human p53 Transcription Factor (AID 2282994). The conditions noted are these: HepG2 p53 cis-element reporter, Attagene mRNA; actives raise or lower the signal. A digest of the protocol:
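Multiplexed reporter mRNA assay in human HepG2 liver cells; cis-regulated units report endogenous factor activity. Values come from bidirectional curve fitting against DMSO negative control after 24 h treatment.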

Assay [9] can be described thus: BSK_3C_TissueFactor: BioMAP Diversity Plus: 3C Assay for Tissue Factor Biomarker Activity (AID 2282997). The conditions noted are these: BioMAP 3C HUVEC, tissue factor biomarker readout; actives raise or lower the signal. The gist of the method: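 Primary human umbilical vein endothelial cells in the 3C system were exposed to test chemical for 24 h, then Tissue Factor measured by ELISA. Activity was fitted bidirectionally against DMSO as negative control and baseline.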

The nature of assay [10]: BSK_3C_uPAR: BioMAP Diversity Plus: 3C Assay for Urokinase-type plasminogen activator receptor (uPAR) Biomarker Activity (AID 2282998). As to conditions: BioMAP 3C HUVEC, uPAR biomarker ELISA; actives raise or lower the signal. The gist of the method: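 In this endothelial cell-based assay, human umbilical vein primary cells were treated with chemicals and harvested at 24 h. uPAR was quantified using ELISA, with gains or losses fitted relative to DMSO controls.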

A short description of assay [11]: BSK_3C_VCAM1: BioMAP Diversity Plus: 3C Assay for Vascular cell adhesion molecule 1 (VCAM1) Biomarker Activity (AID 2282999). As to conditions: BioMAP 3C HUVEC, VCAM1 ELISA, cytokine-stimulated; actives raise or lower the signal. The gist of the method: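 Human umbilical vein endothelial cells were dosed with compound for 24 h, after which cell-surface VCAM-1 was quantified by ELISA. Bidirectional curve fitting used DMSO as negative control and activity baseline.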
For orientation: An ELISA detects its analyte on a solid surface through an enzyme-linked reagent.

Assay [12] can be described thus: BSK_4H_Eotaxin3: BioMAP Diversity Plus: 4H Assay for Eotaxin 3 Biomarker Activity (AID 2283000).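 As to outcome: CCL26 protein level quantified by ELISA in parallel with SRB cytotoxicity check.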 As to conditions: primary human endothelial cells (HUVEC); actives raise or lower the signal. The gist of the method:
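HUVEC, 24 h post-dose, ELISA for Eotaxin-3/CCL26. Gain or loss of signal fitted bidirectionally vs DMSO baseline.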

Assay [13] concerns the target human Peroxisome Proliferator-activated Receptor alpha (PPARa), PPARA (gene 5465) (UniProt Q07869). Kind of assay: ATG_PPARa_TRANS: Attagene TRANS-FACTORIAL HepG2 Assay for human Peroxisome Proliferator-activated Receptor alpha (PPARa) (AID 2283001; active = hit-call score of the fitted dose curve at least 0.9, where 1 is the maximum;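 as to AC50: potency for gain of reporter signal over DMSO so agonist or activator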). A digest of the protocol:
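HepG2 cells transiently transfected with multiplexed GAL4-UAS reporter units and chimeric NR-Gal4 constructs were dosed for 24 h. Reporter mRNA was measured by RT-PCR with fluorescent labelling and capillary electrophoresis; gain of signal fitted against DMSO.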

Assay [14] deals with human Peroxisome Proliferator-activated Receptor delta (PPARd), PPARD (gene 5467) (UniProt Q03181). Kind of assay: ATG_PPARd_TRANS: Attagene TRANS-FACTORIAL HepG2 Assay for human Peroxisome Proliferator-activated Receptor delta (PPARd) (AID 2283002; active = hit-call score of the fitted dose curve at least 0.9, where 1 is the maximum). The gist of the method:
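Measured quantity: GAL4-UAS reporter transcript induction in HepG2 after 24 h chemical dosing, with NR-Gal4 chimeras supplied by transient transfection. Detection by RT-PCR and capillary electrophoresis; upward fit against DMSO.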

Read-out in assay [15]: Intercellular Adhesion Molecule 1 (ICAM1), ICAM1 (gene 3383)
As to the kind of experiment: BSK_3C_ICAM1: BioMAP Diversity Plus: 3C Assay for Intercellular Adhesion Molecule 1 (ICAM1) Biomarker Activity (AID 2283003). As to conditions: primary human endothelial cells (HUVEC); actives raise or lower the signal. A digest of the protocol:
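Human vascular endothelial primary cells, 3C conditions, 24 h treatment. ICAM-1 by ELISA.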

Assay [16] deals with Retinoic acid receptor alpha (Homo sapiens) (UniProt P10276). As to the kind of experiment: ATG_RARa_TRANS: Attagene TRANS-FACTORIAL HepG2 Assay for human Retinoic Acid Receptor alpha (RARa) (AID 2283005; active = hit-call score of the fitted dose curve at least 0.9, where 1 is the maximum). A digest of the protocol:
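HepG2 cells transiently transfected with multiple reporter units expressing chimeric RARα-GAL4 fusion, with GAL4-UAS-driven reporters. After 24 h compound exposure, reporter mRNA induction quantified by RT-PCR and capillary electrophoresis with fluorescent labeling; gain-of-signal fitted relative to DMSO control.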

The nature of assay [17]: BSK_3C_Proliferation: Cell Proliferation Assessment in the BioMAP Diversity Plus: 3C Assay (AID 2283006).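 As to AC50: potency may reflect either rise or fall in cell number versus DMSO.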 As to conditions: primary human endothelial cells (HUVEC). A digest of the protocol:
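Proliferation of human vascular endothelial primary cells after 48 h dosing, quantified as SRB-stained protein at 560 nm relative to DMSO.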

Assay [18] deals with Peroxisome proliferator-activated receptor gamma (Homo sapiens) (UniProt P37231). As to the kind of experiment: ATG_PPARg_TRANS: Attagene TRANS-FACTORIAL HepG2 Assay for human Peroxisome Proliferator-activated Receptor-gamma (PPARg) (AID 2283007; active = hit-call score of the fitted dose curve at least 0.9, where 1 is the maximum). The gist of the method:
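Multiplexed reporter transcription units in HepG2, 24 h dosing, reporter transcripts quantified by fluorescent RT-PCR and capillary electrophoresis. Increase over DMSO scored.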

Assay [19] has as its target Nuclear receptor subfamily 1 group I member 2 (Homo sapiens) (UniProt O75469). Kind of assay: ATG_PXR_TRANS: Attagene TRANS-FACTORIAL HepG2 Assay for human Pregnane X Receptor (PXR) (AID 2283008; active = hit-call score of the fitted dose curve at least 0.9, where 1 is the maximum). A digest of the protocol: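 Measures mRNA induction of a GAL4-UAS-driven reporter in human HepG2 cells transiently expressing PXR fused to Gal4, following 24 h treatment. DMSO served as negative control and baseline.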

For assay [20], the target named is human Retinoic Acid Receptor gamma (RARg), RARG (gene 5916) (UniProt P13631). As to the kind of experiment: ATG_RARg_TRANS: Attagene TRANS-FACTORIAL HepG2 Assay for human Retinoic Acid Receptor gamma (RARg) (AID 2283009; active = hit-call score of the fitted dose curve at least 0.9, where 1 is the maximum). The gist of the method:
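HepG2, RARg-GAL4 TRANS system, 24 h exposure; reporter mRNA by RT-PCR + CE fluorescence; increase over DMSO.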

Sequence of human Retinoic Acid Receptor gamma (RARg), RARG (gene 5916) (P13631 whole entry, looked up, the tested form may be a part): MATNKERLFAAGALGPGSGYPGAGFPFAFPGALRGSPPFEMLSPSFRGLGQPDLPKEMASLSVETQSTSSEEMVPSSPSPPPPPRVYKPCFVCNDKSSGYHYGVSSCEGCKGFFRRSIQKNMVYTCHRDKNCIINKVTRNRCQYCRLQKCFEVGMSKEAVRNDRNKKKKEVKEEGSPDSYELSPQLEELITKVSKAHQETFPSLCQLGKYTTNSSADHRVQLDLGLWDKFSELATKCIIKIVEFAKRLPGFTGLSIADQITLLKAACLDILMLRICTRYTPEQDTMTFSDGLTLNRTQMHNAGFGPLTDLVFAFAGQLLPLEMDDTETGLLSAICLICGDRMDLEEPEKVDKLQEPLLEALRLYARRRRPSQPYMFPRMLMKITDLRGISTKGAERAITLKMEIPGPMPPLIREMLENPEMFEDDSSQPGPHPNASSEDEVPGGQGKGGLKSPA
Sequence of Retinoic acid receptor alpha (Homo sapiens) (P10276 whole entry, looked up, the tested form may be a part): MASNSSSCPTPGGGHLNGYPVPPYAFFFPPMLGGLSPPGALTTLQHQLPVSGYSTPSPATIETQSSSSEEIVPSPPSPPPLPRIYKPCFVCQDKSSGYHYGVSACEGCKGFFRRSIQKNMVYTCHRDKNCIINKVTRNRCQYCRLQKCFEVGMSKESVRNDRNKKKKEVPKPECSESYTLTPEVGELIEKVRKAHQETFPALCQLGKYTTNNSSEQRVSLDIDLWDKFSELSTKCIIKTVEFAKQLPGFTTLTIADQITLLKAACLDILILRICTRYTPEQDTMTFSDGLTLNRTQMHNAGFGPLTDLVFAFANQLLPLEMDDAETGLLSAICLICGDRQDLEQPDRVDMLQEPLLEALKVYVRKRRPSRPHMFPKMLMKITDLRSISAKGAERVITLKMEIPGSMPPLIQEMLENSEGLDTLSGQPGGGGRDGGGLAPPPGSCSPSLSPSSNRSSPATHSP
Sequence of Myc proto-oncogene protein (Homo sapiens) (P01106 whole entry, looked up): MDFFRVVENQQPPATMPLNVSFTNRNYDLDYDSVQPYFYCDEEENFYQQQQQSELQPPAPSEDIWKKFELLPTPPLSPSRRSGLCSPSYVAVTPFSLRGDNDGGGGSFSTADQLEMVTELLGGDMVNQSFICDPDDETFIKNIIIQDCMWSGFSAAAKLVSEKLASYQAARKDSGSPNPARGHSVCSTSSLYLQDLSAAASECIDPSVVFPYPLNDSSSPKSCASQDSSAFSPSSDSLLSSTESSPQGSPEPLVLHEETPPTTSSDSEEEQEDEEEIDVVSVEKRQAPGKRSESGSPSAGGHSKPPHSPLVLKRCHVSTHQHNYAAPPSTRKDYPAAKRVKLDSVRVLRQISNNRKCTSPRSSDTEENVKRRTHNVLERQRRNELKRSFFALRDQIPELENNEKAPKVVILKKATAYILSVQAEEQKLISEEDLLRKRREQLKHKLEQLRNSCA
Sequence of Nuclear receptor subfamily 1 group I member 2 (Homo sapiens) (O75469 whole entry, looked up, the tested form may be a part): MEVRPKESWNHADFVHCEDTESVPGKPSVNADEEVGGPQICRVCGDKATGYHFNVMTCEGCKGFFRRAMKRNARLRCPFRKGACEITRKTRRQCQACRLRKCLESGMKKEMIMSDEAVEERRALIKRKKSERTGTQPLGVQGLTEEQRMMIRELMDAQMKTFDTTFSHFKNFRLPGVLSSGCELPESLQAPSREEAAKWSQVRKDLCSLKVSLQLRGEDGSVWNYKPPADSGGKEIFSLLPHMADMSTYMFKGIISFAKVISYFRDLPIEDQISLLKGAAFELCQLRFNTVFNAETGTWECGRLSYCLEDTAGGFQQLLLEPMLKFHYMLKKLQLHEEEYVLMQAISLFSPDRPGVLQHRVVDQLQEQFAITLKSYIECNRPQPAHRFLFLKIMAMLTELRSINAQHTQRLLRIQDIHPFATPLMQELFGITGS
Sequence of human Peroxisome Proliferator-activated Receptor alpha (PPARa), PPARA (gene 5465) (Q07869 whole entry, looked up, the tested form may be a part): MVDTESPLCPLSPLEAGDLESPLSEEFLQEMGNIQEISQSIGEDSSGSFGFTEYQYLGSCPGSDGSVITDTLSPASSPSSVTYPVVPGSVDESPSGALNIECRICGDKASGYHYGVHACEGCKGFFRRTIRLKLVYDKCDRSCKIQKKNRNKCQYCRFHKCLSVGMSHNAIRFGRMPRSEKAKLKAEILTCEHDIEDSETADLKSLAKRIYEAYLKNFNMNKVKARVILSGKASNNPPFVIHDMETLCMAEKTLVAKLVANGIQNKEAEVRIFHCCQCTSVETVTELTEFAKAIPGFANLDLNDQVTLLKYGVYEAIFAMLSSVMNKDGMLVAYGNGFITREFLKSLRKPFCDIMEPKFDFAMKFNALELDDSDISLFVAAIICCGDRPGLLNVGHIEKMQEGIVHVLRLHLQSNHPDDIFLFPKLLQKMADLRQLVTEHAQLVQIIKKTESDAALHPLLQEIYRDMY
Sequence of Transcriptional activator Myb (Homo sapiens) (P10242 whole entry, looked up): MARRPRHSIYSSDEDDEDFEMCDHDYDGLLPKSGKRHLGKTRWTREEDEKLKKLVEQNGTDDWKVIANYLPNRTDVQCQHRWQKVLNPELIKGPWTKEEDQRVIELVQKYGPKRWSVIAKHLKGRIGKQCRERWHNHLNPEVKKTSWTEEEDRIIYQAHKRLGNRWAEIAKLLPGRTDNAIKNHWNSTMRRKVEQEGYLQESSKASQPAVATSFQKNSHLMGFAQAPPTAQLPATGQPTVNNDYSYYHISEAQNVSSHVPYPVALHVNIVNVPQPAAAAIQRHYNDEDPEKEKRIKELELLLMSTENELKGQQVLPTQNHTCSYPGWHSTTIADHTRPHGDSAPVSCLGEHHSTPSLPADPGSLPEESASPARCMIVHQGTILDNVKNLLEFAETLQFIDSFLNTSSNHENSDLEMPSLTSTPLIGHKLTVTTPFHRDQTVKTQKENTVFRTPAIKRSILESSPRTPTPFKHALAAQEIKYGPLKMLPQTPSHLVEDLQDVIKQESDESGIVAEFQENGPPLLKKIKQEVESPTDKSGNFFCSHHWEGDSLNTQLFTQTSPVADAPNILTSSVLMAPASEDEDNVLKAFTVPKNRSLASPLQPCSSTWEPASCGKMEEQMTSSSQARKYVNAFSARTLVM
Sequence of human Peroxisome Proliferator-activated Receptor delta (PPARd), PPARD (gene 5467) (Q03181 whole entry, looked up, the tested form may be a part): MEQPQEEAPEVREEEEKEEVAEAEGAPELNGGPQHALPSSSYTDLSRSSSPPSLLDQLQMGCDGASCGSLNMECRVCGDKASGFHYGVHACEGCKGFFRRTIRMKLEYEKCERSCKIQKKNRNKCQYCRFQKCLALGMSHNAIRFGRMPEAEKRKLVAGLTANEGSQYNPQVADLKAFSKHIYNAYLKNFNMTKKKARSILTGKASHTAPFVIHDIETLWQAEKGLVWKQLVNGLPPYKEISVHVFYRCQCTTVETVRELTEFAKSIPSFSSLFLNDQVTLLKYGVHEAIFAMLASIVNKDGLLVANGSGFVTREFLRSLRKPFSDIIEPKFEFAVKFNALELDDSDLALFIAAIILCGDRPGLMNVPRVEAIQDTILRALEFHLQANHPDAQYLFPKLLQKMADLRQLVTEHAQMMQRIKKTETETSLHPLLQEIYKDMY
Sequence of Peroxisome proliferator-activated receptor gamma (Homo sapiens) (P37231 whole entry, looked up): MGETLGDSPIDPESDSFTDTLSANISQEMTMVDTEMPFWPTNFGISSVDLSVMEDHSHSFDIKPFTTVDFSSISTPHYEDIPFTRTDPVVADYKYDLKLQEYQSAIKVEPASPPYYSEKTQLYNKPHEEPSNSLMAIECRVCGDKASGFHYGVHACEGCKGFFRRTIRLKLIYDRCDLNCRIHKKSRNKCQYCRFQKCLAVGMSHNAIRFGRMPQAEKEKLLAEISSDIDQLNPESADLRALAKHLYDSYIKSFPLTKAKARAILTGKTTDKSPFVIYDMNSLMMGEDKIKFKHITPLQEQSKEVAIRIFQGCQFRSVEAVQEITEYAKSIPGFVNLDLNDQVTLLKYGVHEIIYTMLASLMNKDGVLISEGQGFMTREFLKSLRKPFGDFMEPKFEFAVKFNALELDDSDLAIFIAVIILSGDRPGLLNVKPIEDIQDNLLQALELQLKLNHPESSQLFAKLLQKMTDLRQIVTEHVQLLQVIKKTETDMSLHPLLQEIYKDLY
Sequence of Cellular tumor antigen p53 (Homo sapiens) (P04637 whole entry, looked up): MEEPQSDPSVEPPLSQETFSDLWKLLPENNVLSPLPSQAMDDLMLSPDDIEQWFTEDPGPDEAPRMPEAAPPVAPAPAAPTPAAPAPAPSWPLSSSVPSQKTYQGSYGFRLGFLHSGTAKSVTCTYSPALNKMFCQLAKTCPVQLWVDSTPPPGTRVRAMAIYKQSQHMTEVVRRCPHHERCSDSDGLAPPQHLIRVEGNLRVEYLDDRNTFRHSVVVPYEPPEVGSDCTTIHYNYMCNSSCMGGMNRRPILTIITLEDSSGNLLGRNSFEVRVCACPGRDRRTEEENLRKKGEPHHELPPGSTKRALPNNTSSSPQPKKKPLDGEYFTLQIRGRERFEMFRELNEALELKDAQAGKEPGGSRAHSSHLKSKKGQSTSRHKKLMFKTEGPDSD

For the compound `N#Cc1ccc(O)cc1`, the compound was called inactive in [1], in assay [2], in [3], in assay [4], in assay [5] and in [6]. Besides, the call in assay [7] and in assay [8] was inactive.

As a reminder, the AC50 is the concentration at which the activity in the assay is half-maximal. Turning to `O=C(O)C(F)(OC(F)(F)C(F)(F)C(F)(F)F)C(F)(F)F` (centres undefined), the call in [1], in [2], in assay [3], in assay [4], in assay [5] and in assay [6] was inactive. Further, the compound was classed as inactive in assay [7], in assay [9], in assay [10], in assay [11], in [12] and in assay [13]. The outcome in assay [14], in [15], in assay [16], in assay [17], in [18] and in [19] was inactive. The compound was called inactive in [20]. The AC50 was 8.11 µM (active) in [12], 16.9 µM (active) in assay [13], 0.22 µM (active) in [17] and 102 µM (active) in assay [18].

In the case of `C=CC(=O)OCC(CC)(COC(=O)C=C)COC(=O)C=C`, the outcome in [1], in [2], in assay [3], in [4], in assay [8] and in assay [13] was inactive. In addition, the outcome in assay [14] and in assay [20] was inactive. Further, the AC50 in assay [5] is 5.65 µM (active); in assay [6], 1.65 µM (active); in assay [7], 25.5 µM (active); in [9], 1.5 µM (active); in assay [10], 3.57 µM (active); in assay [11], 2.55 µM (active). Further, the concentration at half-maximal activity (AC50) in [12] was 2.41 µM (active); in assay [15], 2.71 µM (active); in [17] it was 1.7 µM (active); in assay [18], 24.3 µM (active); in [19], 0.793 µM (active).

On to `N#Cc1c(-c2ccc(Cl)cc2)[nH]c(C(F)(F)F)c1Br`, for which the outcome in assay [1], in assay [2], in assay [3], in assay [4], in assay [5] and in assay [13] was inactive. Also, the result in assay [14], in [15], in assay [16] and in [20] was inactive. Further, the AC50 in assay [6] is 0.0823 µM (active); in [7] it was 0.0675 µM (active); in [9], 20 µM (active); in [10], 0.469 µM (active); in assay [11], 6.03 µM (active); in [12], 0.796 µM (active). Besides, the values for the AC50 in [17], in assay [18] and in assay [19] were 0.393 µM (active), 0.573 µM (active) and 0.585 µM (active), respectively.
